Results as given in the supplement of paper PMC10849652.
The full data set covers some 8,800 targets. This sample favours those with a hit. About 0.5% of all pairs of compound and target were hits.

Assays:
Assay in all cases: log2 fold change, soluble protein after heating vs DMSO (PISA); higher = thermal stabilisation; K562 lysate, 10 uM; active = over 0.2 and 3.5 SD of the protein, either way, in both replicates (recomputed)
[1] = compound: NCC(=O)Nc1ccc(-n2nc(C(F)(F)F)cc2-c2ccc3c(ccc4ccccc43)c2)cc1
Method in brief: (§1)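 K562 pellets were dounce-homogenised in PBS pH 7.4 with 1 mM MgCl2, and the crude extract at 1 mg/mL protein was treated with 10 μM compound for 30 min. Aliquots were heated for 3 min across 48°C-58°C, pooled, and brought to 0.5% NP-40 at 4°C; soluble protein was the supernatant after 21,000xg for 90 min. Soluble protein was quantified by TMTpro 16plex LC-MS/MS with channel sums equalised, and reported as log2 fold change in thermal stability against DMSO controls, with values from duplicates.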

[2] = compound: O=C(CCCCCCC(=O)Nc1ccccc1)NO [vorinostat]
Method in brief: as §1

[3] = compound: O=C(O)c1ccc2c(c1)nc(Nc1cccc(Cl)c1)c1ccncc12 [silmitasertib]
Method in brief: as §1

[4] = compound: O=C1NC(=O)C(c2cnc3ccccn23)=C1c1cn2c3c(cc(F)cc13)CN(C(=O)N1CCCCC1)CC2
Method in brief: as §1

[5] = compound: c1cn2cc(-c3ccc4cn[nH]c4c3)nc(Nc3ccc(N4CCOCC4)cc3)c2n1 [entospletinib]
Method in brief: as §1

Measured: log2 fold change

TEX30 (UniProt Q5JUR7)
inactive: [1] 0.035 | [3] 0.041 | [4] -0.006 | [5] 0.001
active: [2] -0.534

TMEM263 (UniProt Q8WUH6)
inactive: [1] 0.053 | [2] 0.289 | [3] -0.15 | [4] -0.113 | [5] -0.034

TUBE1 (UniProt Q9UJT0)
inactive: [1] 0.024 | [3] -0.049 | [4] -0.036 | [5] -0.027
active: [2] -0.264

UGDH (UniProt O60701)
Sequence of UniProt O60701 (O60701 whole entry, looked up): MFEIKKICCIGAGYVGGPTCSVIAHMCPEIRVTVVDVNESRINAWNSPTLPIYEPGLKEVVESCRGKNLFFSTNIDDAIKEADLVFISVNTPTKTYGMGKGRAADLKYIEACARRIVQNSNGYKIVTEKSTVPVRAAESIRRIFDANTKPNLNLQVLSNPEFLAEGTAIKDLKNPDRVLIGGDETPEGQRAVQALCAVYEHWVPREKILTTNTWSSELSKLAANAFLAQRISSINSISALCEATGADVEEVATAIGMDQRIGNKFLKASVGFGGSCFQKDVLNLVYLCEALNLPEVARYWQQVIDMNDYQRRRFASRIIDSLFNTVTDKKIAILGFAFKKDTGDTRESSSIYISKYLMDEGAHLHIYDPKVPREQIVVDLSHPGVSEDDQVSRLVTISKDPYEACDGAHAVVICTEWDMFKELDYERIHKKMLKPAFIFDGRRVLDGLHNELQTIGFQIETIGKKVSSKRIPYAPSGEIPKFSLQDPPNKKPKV
inactive: [1] 0.039 | [2] -0.206 | [3] 0.001 | [4] 0.01 | [5] -0.01

TJP1 isoform 2 (UniProt Q07157)
Sequence of UniProt Q07157 (Q07157 whole entry, looked up): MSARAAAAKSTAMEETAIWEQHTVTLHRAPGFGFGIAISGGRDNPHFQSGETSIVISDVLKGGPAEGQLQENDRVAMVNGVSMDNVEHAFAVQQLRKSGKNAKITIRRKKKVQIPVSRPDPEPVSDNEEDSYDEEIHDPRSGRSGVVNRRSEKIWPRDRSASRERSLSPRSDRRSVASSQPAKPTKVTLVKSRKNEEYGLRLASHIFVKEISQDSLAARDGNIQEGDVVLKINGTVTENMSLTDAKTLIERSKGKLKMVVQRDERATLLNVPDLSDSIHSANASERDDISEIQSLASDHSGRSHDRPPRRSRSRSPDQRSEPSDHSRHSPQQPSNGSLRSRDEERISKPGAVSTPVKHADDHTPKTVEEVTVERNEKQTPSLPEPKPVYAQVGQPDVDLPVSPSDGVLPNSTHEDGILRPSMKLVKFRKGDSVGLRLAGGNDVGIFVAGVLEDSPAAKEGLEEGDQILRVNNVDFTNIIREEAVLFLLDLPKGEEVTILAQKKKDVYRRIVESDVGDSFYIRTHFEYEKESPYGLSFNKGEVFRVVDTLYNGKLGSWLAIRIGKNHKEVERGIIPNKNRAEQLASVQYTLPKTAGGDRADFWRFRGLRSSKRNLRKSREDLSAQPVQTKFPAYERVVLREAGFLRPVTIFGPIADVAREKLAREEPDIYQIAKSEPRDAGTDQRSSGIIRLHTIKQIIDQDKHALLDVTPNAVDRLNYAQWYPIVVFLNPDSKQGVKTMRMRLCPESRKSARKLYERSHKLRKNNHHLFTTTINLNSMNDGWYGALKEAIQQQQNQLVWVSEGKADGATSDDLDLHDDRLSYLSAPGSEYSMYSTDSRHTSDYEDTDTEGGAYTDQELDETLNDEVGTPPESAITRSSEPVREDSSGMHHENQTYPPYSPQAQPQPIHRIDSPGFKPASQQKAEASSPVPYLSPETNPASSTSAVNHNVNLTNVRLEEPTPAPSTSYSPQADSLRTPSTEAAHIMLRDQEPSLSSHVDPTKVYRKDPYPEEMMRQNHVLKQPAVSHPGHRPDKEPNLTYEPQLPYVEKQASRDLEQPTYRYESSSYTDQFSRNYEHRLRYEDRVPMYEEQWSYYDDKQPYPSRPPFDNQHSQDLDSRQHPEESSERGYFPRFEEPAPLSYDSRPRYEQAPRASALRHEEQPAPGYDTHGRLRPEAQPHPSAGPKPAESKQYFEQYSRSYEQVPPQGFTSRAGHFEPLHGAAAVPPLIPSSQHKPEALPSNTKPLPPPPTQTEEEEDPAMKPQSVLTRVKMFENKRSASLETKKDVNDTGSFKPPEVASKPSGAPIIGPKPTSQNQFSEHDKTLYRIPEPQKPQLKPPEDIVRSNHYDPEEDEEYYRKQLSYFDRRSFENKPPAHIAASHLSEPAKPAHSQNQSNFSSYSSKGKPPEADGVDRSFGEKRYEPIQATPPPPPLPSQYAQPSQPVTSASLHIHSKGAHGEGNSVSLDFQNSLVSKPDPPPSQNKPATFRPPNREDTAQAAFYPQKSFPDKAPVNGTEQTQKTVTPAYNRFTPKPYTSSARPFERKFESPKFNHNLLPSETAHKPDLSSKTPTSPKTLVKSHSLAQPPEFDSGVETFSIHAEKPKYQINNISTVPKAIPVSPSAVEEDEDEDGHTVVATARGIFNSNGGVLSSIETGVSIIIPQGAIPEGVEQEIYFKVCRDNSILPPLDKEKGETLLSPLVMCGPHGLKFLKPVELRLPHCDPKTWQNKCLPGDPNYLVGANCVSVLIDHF
inactive: [1] 0.029 | [2] 0.041 | [3] -0.035 | [4] -0.023 | [5] -0.043

TTC27 (UniProt Q6P3X3)
inactive: [1] -0.027 | [3] 0.053 | [4] -0.06 | [5] -0.002
active: [2] -0.403

UBIAD1 (UniProt Q9Y5Z9)
Sequence of UniProt Q9Y5Z9 (Q9Y5Z9 whole entry, looked up): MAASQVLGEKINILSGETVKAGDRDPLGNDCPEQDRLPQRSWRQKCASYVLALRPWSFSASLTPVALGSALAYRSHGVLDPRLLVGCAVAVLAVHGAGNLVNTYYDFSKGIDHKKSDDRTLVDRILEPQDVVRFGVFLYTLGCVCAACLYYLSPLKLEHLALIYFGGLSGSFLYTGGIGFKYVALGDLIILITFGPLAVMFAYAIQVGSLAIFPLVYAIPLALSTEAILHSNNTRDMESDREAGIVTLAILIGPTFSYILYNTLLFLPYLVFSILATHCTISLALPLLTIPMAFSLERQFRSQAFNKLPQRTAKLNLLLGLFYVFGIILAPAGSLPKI
inactive: [1] -0.061 | [2] 0.042 | [3] 0.04 | [4] 0.032 | [5] 0.058

TSPAN13 (UniProt O95857)
inactive: [1] -0.024 | [2] 0.104 | [3] -0.008 | [4] 0.008 | [5] -0.015

TGOLN2 isoform 7 (UniProt O43493)
inactive: [1] -0.02 | [2] 0.089 | [3] 0.055 | [4] -0.047 | [5] -0.019

THADA (UniProt Q6YHU6)
Sequence of UniProt Q6YHU6 (Q6YHU6 whole entry, looked up): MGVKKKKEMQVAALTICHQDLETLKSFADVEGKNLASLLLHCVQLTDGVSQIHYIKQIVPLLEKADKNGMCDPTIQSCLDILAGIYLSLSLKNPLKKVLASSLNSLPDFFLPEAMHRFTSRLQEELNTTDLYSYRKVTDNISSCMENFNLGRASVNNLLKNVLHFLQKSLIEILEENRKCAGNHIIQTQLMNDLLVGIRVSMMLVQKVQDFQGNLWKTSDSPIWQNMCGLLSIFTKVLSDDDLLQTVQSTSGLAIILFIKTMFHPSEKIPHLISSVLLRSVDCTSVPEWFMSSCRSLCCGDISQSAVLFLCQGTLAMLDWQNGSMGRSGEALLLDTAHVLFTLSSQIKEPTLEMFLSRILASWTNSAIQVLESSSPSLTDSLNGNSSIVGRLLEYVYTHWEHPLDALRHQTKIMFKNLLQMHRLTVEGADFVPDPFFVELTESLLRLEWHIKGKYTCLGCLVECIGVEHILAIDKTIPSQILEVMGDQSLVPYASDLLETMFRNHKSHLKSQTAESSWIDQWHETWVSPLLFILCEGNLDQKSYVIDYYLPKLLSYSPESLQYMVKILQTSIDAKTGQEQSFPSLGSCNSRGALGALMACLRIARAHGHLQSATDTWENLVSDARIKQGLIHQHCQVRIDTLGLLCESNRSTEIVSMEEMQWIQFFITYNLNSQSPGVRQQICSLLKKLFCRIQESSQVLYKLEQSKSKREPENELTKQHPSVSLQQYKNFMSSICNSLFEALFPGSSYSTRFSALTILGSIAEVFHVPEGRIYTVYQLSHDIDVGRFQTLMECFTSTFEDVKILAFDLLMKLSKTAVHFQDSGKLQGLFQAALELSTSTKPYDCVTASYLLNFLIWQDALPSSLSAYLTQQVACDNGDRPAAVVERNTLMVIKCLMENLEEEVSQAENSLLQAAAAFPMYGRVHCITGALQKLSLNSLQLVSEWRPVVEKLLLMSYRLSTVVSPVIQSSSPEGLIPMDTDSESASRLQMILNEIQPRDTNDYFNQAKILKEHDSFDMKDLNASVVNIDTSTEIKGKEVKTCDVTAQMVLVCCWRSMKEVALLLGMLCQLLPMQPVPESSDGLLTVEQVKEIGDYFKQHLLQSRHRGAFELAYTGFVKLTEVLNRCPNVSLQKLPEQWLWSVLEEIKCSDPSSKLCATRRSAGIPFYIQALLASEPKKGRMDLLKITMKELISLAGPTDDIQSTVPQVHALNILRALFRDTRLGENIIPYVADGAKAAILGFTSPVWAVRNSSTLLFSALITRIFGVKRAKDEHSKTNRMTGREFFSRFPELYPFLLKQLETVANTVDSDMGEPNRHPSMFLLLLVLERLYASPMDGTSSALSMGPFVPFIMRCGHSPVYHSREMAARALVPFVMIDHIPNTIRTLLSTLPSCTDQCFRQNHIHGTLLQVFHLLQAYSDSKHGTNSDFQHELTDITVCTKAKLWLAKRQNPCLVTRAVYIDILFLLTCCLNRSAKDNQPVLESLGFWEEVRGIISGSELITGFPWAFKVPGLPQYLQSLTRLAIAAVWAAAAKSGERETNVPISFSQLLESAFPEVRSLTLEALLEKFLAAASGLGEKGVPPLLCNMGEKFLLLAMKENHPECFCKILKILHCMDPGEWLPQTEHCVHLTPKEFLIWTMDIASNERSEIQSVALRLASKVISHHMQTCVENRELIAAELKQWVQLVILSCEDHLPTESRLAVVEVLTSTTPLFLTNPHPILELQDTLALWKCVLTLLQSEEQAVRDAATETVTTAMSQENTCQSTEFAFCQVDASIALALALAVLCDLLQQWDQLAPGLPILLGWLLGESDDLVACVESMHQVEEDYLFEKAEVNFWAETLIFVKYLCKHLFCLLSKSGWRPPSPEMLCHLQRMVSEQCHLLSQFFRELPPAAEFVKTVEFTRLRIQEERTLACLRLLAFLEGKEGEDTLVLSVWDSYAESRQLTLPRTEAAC
inactive: [1] 0.009 | [3] 0.013 | [4] 0.015 | [5] 0.006
active: [2] -0.456

TYMS (UniProt P04818)
Sequence of UniProt P04818 (P04818 whole entry, looked up): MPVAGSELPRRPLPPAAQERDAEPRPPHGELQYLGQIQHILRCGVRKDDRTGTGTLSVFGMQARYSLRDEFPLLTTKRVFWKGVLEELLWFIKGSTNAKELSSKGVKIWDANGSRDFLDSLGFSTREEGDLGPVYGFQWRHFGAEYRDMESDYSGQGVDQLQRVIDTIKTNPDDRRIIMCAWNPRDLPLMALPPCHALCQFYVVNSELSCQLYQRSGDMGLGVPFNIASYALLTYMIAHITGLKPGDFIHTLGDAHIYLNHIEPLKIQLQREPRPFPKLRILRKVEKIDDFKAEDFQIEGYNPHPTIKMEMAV
active: [2] -0.231
inactive: [1] -0.02 | [3] 0.009 | [4] -0.005 | [5] 0.031

TCAF2 (UniProt A6NFQ2)
inactive: [1] 0.019 | [3] 0 | [4] 0 | [5] -0.01
active: [2] -0.27

TTF2 (UniProt Q9UNY4)
active: [2] -0.317
inactive: [1] 0.02 | [3] 0.008 | [4] -0.032 | [5] -0.074

TPM3 isoform 2 (UniProt P06753)
inactive: [1] -0.032 | [2] 0.048 | [3] 0.011 | [4] -0.047 | [5] -0.029

TUBGCP5 (UniProt Q96RT8)
inactive: [1] -0.029 | [4] 0.042 | [5] -0.105

TSPAN3 (UniProt O60637)
Sequence of UniProt O60637 (O60637 whole entry, looked up): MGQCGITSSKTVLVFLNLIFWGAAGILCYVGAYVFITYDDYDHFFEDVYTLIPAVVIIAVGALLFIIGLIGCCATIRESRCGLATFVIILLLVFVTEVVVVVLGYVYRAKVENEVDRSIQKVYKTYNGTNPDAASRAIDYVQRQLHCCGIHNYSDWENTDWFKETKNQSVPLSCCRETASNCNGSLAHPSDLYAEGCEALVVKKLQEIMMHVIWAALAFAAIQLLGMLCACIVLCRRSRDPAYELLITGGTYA
inactive: [1] -0.124 | [2] 0.105 | [3] -0.056 | [5] -0.005

TMEM132A isoform 2 (UniProt Q24JP5)
inactive: [2] -0.156 | [3] 0.351 | [4] 0.227 | [5] -0.089
